According to the supplement of paper PMC11417369:
The full ranking holds about 25,000 sequences; the median of “ln(normalized median fluorescence intensity)” is about 9.7, and the highest 2% start at about 11. Only a selection was taken, and the highest values are over-represented in it overall.

Each sequence was assayed on PfAP2-HC AP2 domain (GST-tagged) (assay: gcPBM binding intensity (ln(normalized median fluorescence intensity)); higher = stronger DNA binding).
Summary of the method: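 Plasmodium falciparum DNA-binding domains carrying a GST tag were expressed in E. coli and applied for 1 h, at about 25 μg on average, to an Agilent 4 × 180k array. The array held primer-extended double-stranded 36-bp intergenic genomic probes together with negative controls, and binding took place in 1× PBS with 1% milk, 0.2 mg/ml BSA, 0.5% salmon testes DNA and 0.03% Triton X-100. An Alexa488 anti-GST antibody detected bound protein, and the array was scanned at 488 nm. Binding intensity is taken as the highest Masliner-normalised natural-log median intensity across replicate spots of either probe orientation.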

Row | Sequence | gcPBM binding intensity (ln)
1 | CGCACACGCAGACACACACACACATATAAATAAATA [CACACA_site7101] | 10.8
2 | TAAGTATACTCATACACACACACACTAGAAAAAAAA [CACACA_site4397] | 10.4
3 | TCTCATAGTAGACACACACACACACGCACATATATA [CACACA_site6916] | 11.3
4 | ATATATATATATATGTGTACATATAAGATAGAAGAA [XGTACX_site3198] | 10.2
5 | GTTATATTCCTACAGAGTACATAAAAATGCACATCA [XGTACX_site1948] | 9.54
6 | TAAGACTATTAAAAAATTGAGTACATGAACTGTTCA [GTGCAC_negctrl_site670] | 9.41
7 | AAAAAAAAAAGACACACACACATATTTATTTATATA [CACACA_site6484] | 10.4
8 | ATGAATTTTTCTCTACAAAAGGATATAATAAAAATA [XGTACX_negctrl_site461] | 9.37
9 | TACATATACATATACACACACACACCCAAATAAATA [CACACA_site1344] | 10.5
10 | AAAAATTATGGACACACACACATATATATATATATT [CACACA_site4717] | 10.3
11 | CAAAGACACAAACACACACACACATACATACATACA [CACACA_site453] | 11.3
12 | AGAAGGTAAAAACACACACACACATACAAAAAAAAA [CACACA_site3767] | 10.7
13 | TTATGCAATTTGTATTGTACATTCATGATATTAATA [XGTACX_site5070] | 9.53
14 | AAAAAACACGCGCACACACACACACGCGCCCACATA [CACACA_site7106] | 11.1
15 | GTGATTAATATATACACACATACATATATATATATA [CACACA_site2817] | 9.81
16 | TGATTATAGACACGCGCACACACAACAAAAAAAAAA [CACACA_site9179] | 10.1
17 | AAAAAACACAGACACACACACATATACATACATACA [CACACA_site2666] | 10.7
18 | TGTATTAATAAAAATACACACATCATATTATATAAA [CACACA_site3534] | 9.73
19 | CAAGCACACGGACACACACACACACGCGCACGCACA [CACACA_site6307] | 11.3
20 | ATATATATATAATAAACACACACATATACATATATG [CACACA_site9145] | 10.5
21 | ATGAATAATTAATGATGTACTTAAAAAAAAAAATAT [XGTACX_site6346] | 9.53
22 | AATAAGCATAGACACACACACAAAAAAAAAAAAAAA [CACACA_site6476] | 10.1
23 | TATAATAATCCACAAGCACACACACCCACATATATA [CACACA_site8343] | 11.3

Row | Sequence | gcPBM binding intensity (ln)
24 | ATTATCAAAAAAAAAAAAAAAAAAAAAAAAAAAAAA [CACACA_negctrl_site1118] | 8.87
25 | TAATTATGCAGACACACACACACACCCAACTAAAAA [CACACA_site2569] | 10.4
26 | AAAAAAAAAAGACACACACACACATACACATACATA [CACACA_site7362] | 11.1
27 | AATAAAAAGGAACACACACACACACCGATATATATA [CACACA_site5895] | 11.2
28 | TACACAAGCAGACACACACACATATATATATATATA [CACACA_site1270] | 10.2
29 | CACGCATACAGACACACACACACACGGATATAAATA [CACACA_site6445] | 11.6
30 | TACGGTTGTTTATTTTGTACGTAAAAAATATATTAT [XGTACX_site8393] | 9.7
31 | AATTTCAAATTGTATGTGCACATGTAGAAGTACTTT | 9.85
32 | TTAAGCCGCAATATGGGTACATAGGAAGAAGGGGAA [XGTACX_site8397] | 9.56
33 | AAGGATCACGCACAAACACACATATTTATATTTATA [CACACA_site6405] | 9.95
34 | TATAAATATGTATATGCATGTGGAATATATAATTAA [TGCATGCA_site226] | 9.69
35 | ATAAACAGATCATATACATGCATATATGTAGAATAA [TGCATGCA_site157] | 9.82
36 | TAACTTGAATGGATATGTACATATATATATATATAT [XGTACX_site5990] | 10
37 | GTATATATTTAAACACGTACACAAAACCCAAAAAAT [XGTACX_site8110] | 9.95
38 | ATCTTTTATATATTCACACATAAAATTATACAGATA [CACACA_site5277] | 9.46
39 | ATAATATTATGAACCTGTACATAATTTTTCTTTTCT [XGTACX_site3377] | 9.62
40 | AATAAAAAGAAACACACACACACACCCATATATATA [CACACA_site3589] | 11.5
41 | TTTTTTTTGTGTTCAAGTACAAAATTTTAAAGGTCA [XGTACX_site4011] | 9.26
42 | TGCAAGGAACAACACACACACACATAAATGTATATA [CACACA_site8149] | 11.4
43 | GTAATACACAGACACACACACATACACATATTTATA [CACACA_site7313] | 10.5
44 | AATCACAACAGACACACACACAAAAAAAAAAAAAAA [CACACA_site1442] | 10.1
45 | CTGCGTTTAATATGCGTGCACCTTGGTTTTATATCT [GTGCAC_site9525] | 9.83
